According to PubChem BioAssay AID1159580 (chemical genetic matrix, 2015):
In all, about 5,500 compounds went through this assay and about 2,000 (36%) were called active. Roughly 18% stayed inconclusive and do not appear here. Cut-off read from the data, not from the text of the source: active = normalized growth mostly below about 0.91 (no sharp cut-off); inconclusive = no clear call, values can overlap the other calls; inactive = mostly above about 0.92. The list shows a part of the results.

Experiment: chemical genetic growth profiling, strain panel (AID 1159580);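 note: tested at 20 µM; growth read once vehicle control cultures reached saturation at 30 °C; 1 = growth at the plate median or of vehicle wells; lower values mean less growth of the strain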
Conditions: S. cerevisiae deletion strains, growth OD
[1] = locus YAL013W, strain DEP1, hits give low values
[2] = locus YGR078C, strain PAC10, hits give low values
[3] = locus YJR075W, strain HOC1, hits give low values
[4] = locus YNL322C, strain KRE1, hits give low values
[5] = locus YPL055C, strain LGE1, hits give low values
[6] = locus YPL241C, strain CIN2, hits give low values
[7] = locus YHR030C, strain SLT2, hits give low values

Measured: normalized growth

COc1ccc2c(c1)C13CCCCC1C(C2)N(C)CC3 (stereo unspecified)
inactive: [1] 1.02 | locus YAL040C, strain CLN3, hits give low values 0.995 | locus YCL061C, strain MRC1 (second series), hits give low values 1 | locus YDR363W, strain ESC2, hits give low values 0.952 | locus YER002W, strain NOP16, hits give low values 1 | [2] 0.995 | locus YGR229C, strain SMI1, hits give low values 0.991 | [3] 0.985 | locus YNL128W, strain TEP1, hits give low values 1.01 | locus YNL175C, strain NOP13, hits give low values 1.01 | locus YNL197C, strain WHI3, hits give low values 1.01 | locus YNL224C, strain SQS1, hits give low values 1.01 | [4] 1 | locus YOR083W, strain WHI5 (second series), hits give low values 0.97 | [5] 0.967 | [6] 0.998

CC[C@@H](CO)NC(=O)[C@@H]1C=C2c3cccc4c3c(cn4C)C[C@H]2N(C)C1
inactive: [7] 1 | locus YHR079C, strain IRE1, hits give low values 0.989 | locus YJL095W, strain BCK1, hits give low values 0.981 | locus YJR066W, strain TOR1, hits give low values 0.926 | locus YLR113W, strain HOG1, hits give low values 1.02 | locus YNL183C, strain NPR1, hits give low values 0.928 | locus YOR231W, strain MKK1, hits give low values 1 | locus YPL256C, strain CLN2, hits give low values 0.973

CCOC(=O)CC(=O)CSc1nnc(N)s1
inactive: [1] 0.998 | locus YBR229C, strain ROT2, hits give low values 0.988 | locus YCL061C, strain MRC1, hits give low values 1.04 | locus YDL101C, strain DUN1, hits give low values 1.04 | locus YDR150W, strain NUM1, hits give low values 1 | locus YEL061C, strain CIN8, hits give low values 1 | [2] 1.02 | [7] 1.13 | locus YHR087W, strain rtc3, hits give low values 0.992 | locus YJR043C, strain POL32, hits give low values 1.06 | [3] 1.01 | locus YLR039C, strain RIC1, hits give low values 1 | locus YLR058C, strain SHM2 (second series), hits give low values 0.999 | locus YLR085C, strain ARP6, hits give low values 1.04 | locus YLR262C, strain YPT6, hits give low values 1.01 | locus YML094W, strain GIM5, hits give low values 1.02 | locus YMR219W, strain ESC1, hits give low values 1 | locus YMR263W, strain SAP30, hits give low values 1.02 | locus YMR307W, strain GAS1, hits give low values 0.985 | locus YNL153C, strain GIM3, hits give low values 1.05 | locus YNL298W, strain CLA4 (second series), hits give low values 1.05 | [4] 1.02 | locus YNR030W, strain Alg12, hits give low values 1.02 | locus YOL006C, strain TOP1, hits give low values 1.13 | [5] 0.978 | [6] 1.02 | locus YPR135W, strain CTF4, hits give low values 1.11
